Reference: PubChem BioAssay (Tox21)
Calls of active or inactive are those of the source. Calls come from the whole dose curve; as a rule, active = well fitted curve in the direction sought with a large enough effect in the repeat runs; inconclusive = weak or mixed curves; inactive = flat fitted curve, though single readings scatter.

Assay: qHTS assay to test for compound auto fluorescence at 590 nm (red) in HEK293 cells (AID 720679)
Conditions: red autofluorescence 540/590 nm; series mostly up to 91.3 µM; fluorescence, % of fluorescent control: at the top concentration
Excerpt: National Center for Advancing Translational Sciences [NCATS]
NIH Chemical Genomics Center [NCGC]
U.S. Environmental Protection Agency [EPA]
National Institutes of Environmental Health Sciences [NIEHS]
National Toxicology Program [NTP]
U.S. Food and Drug Administration [FDA]
Compound auto fluorescence often interferes with screening of the compound library against various biological targets and signaling pathways. Some of these compounds may have fluorophoric properties. Such properties may interfere with the assay outputs resulting in false positives and/or negatives. To decrease such complications and ensure the compound activities are relevant in terms of biological response, the Tox21 10K compound library was screened for auto fluorescence.
From the fluorophores used as reporter signals in our screening assays, the auto fluorescence equivalencies of compounds against three fluorophores have been evaluated: Triamterene, Fluorescein and Rose Bengal sodium for blue, green and red fluorescence, respectively. The fluorescence intensities were measured using Excitation/Emission wavelengths at 405/460nm, 485/535nm and 540/590nm for blue, green and red labels, respectively. This assay includes the red fluorescence data.
Tox21 Assay Protocol Summary:
2,000 HEK293 cells in 5 uL of culture medium containing 10% dialyzed FBS per well were dispensed into black wall/clear bottom 1536-well plates using a Multidrop Combi Dispenser (Thermo Scientific). The assay plates were incubated for 4-5 hr at 37C to allow cell attachment to the well bottom, followed by the transfer of 23 nL compound or DMSO vehicle by a pintool work station (Kalypsys, San Diego, CA). After the assay plates were incubated overnight at 37C and 5% CO2, fluorescence intensities in the assay plates were measured by an Envision (PerkinElmer, Shelton, CT) plate reader using three labels for measuring blue, green and red fluorescence at […] 460, 535 and 590nm respectively.
% is set by controls: 0 for no effect and ±100 for the full control effect.

Row | SMILES | fluorescence, % of fluorescent control | outcome
1 | CCCCCCCCCCCCC(=O)O | -0.0932% (inactive) | 
2 | CCOc1ccc(NC(=O)CC(C)=O)cc1 | -0.0919% (inactive) | 
3 | COC(=O)C(C)=O | 0.137% (inactive) | 
4 | O=C(O)[C@@H]1[C@H]2C[C@H]3c4[nH]c5ccccc5c4CCN3C[C@@H]2CC[C@@H]1O | -0.335% [at 18.6 µM] (inactive) | 
5 | Cc1c(Cn2ccnc2)c2ccccc2n1CCC(=O)O | 0.163% [at 46 µM] (inactive) | 
6 | CC(C)(C)C(=O)OCOP(=O)(COCCn1cnc2c(N)ncnc21)OCOC(=O)C(C)(C)C | 0.0061% [at 46 µM] (inactive) | 
7 | CCc1nn(C2CCCCC2)c2cc(C3(C#N)CCC(C(=O)O)CC3)ccc12 (stereo not given) | -0.687% (inactive) | 
8 | O=C1CCCCCO1 | -0.243% (inactive) | 
9 | O=c1[nH]cnc2ccccc12 | -0.291% [at 95.7 µM] (inactive) | 
10 | C=C(C)C(=O)OC(C)C | 0.345% (inactive) | 
11 | CC[C@H](C)[C@H](N)C(=O)O | 0.0014% [at 46 µM] (inactive) | 
12 | Cl/C(=C\n1cncn1)c1ccc(Cl)cc1Cl | -0.157% [at 46 µM] (inactive) | 
13 | c1ccc(CNCc2ccccc2)cc1 | -0.0982% (inactive) | 
14 | CCCCCCCCCCCCCCCC(=O)OC/C=C(C)/C=C/C=C(C)/C=C/C1=C(C)CCCC1(C)C |  | inactive
15 | CN(C)C/C=C(/c1ccc(Br)cc1)c1cccnc1 | 0.015% [at 46 µM] (inactive) | 
16 | N#CCc1cccc(C(F)(F)F)c1 | -0.0437% (inactive) | 
17 | CCCCCCCCCO | 0.286% (inactive) | 
18 | O=S1(=O)N=C(O)c2ccccc21 | 0.298% [at 46 µM] (inactive) | 
19 | CCOc1cc(OCC)c(C(=O)CCC(=O)O)cc1OCC | -0.14% [at 46 µM] (inactive) | 
20 | Cc1ccc(C)o1 | -0.54% (inactive) | 

Row | SMILES | fluorescence, % of fluorescent control | outcome
21 | O=C=NC1CCC(CC2CCC(N=C=O)CC2)CC1 (stereo not given) | -0.0163% (inactive) | 
22 | CC(C)(C)c1ccc(OCC2CO2)cc1 (stereo not given) | 0% [at 95.7 µM] (inactive) | 
23 | CC(=O)NCCCS(=O)(=O)O |  | inactive
24 | N#Cc1c(F)cccc1F | -0.0464% (inactive) | 
25 | O=C(/C=C/c1ccc(O)c(O)c1)O[C@@H]1C[C@](O)(C(=O)O)C[C@@H](O)[C@H]1O | 0.196% [at 95.7 µM] (inactive) | 
26 | O=C(O)Cc1cc(I)c(Oc2ccc(O)c(I)c2)c(I)c1 |  | inactive
27 | N#Cc1cc2ccccc2c2ccccc12 | -0.127% (inactive) | 
28 | Cc1cc(CC(=O)O)c(C)n1-c1ccc(Cl)cc1 | 0.126% [at 46 µM] (inactive) | 
29 | Cc1ccccc1N=Nc1ccc(N=Nc2c(O)ccc3ccccc23)c(C)c1 | -0.151% [at 46 µM] (inactive) | 
30 | Cc1ccc(C(C)c2ccc(C)c(C)c2)cc1C | 0.0172% (inactive) | 
31 | CCCCOC(O)CC (stereo not given) | 0.257% (inactive) | 
32 | CCN(CC)CCNC(C(=O)OCCC(C)C)c1ccccc1 (stereo not given) | -0.139% [at 46 µM] (inactive) | 
33 | CCN(CC)CCOC(=O)C1(c2ccccc2)CCCC1 | -0.326% [at 46 µM] (inactive) | 
34 | O=C(CC(=O)c1ccccc1)c1ccccc1 | -0.701% [at 95.7 µM] (inactive) | 
35 | CCCCOC(=O)/C=C\C(=O)OCCCC | 0.236% [at 95.7 µM] (inactive) | 
36 | O=S1(=O)c2cccc3cccc(c23)N1CCCN1CCN(c2ccc(F)cc2)CC1 | -0.166% [at 46 µM] (inactive) | 
37 | CC(C)(C)c1cc(O)c(C(C)(C)C)cc1O | 0.346% (inactive) | 
38 | O=C(O)COC(=O)Cc1ccccc1Nc1c(Cl)cccc1Cl | -0.0045% [at 18.6 µM] (inactive) | 
39 | CCN(CC)CCOc1ccc2c(c1)C(=O)c1cc(OCCN(CC)CC)ccc1-2 | -0.109% [at 46 µM] (inactive) | 
40 | C1=Cc2ccccc2C1 | -0.0173% (inactive) | 
